Rows were chosen to be rich in hits. Some 2.8% of all compounds tested hit in one or more screens of this group.
POLH inh: DNA polymerase eta (human) inhibition; Q9Y253; recombinant Pol eta, fluorescent DNA replication assay; Potency, µM (highest dose often 114 µM), for inactives: top-dose activity change, negative = inhibition, actives largely listed as inhibitors; hit rate 1.2% among 390,000; AID 588591; also: potency is read from the fitted curve at half-maximal effect; % is scaled to controls: 0 for no effect and ±100 for the full control effect
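Fluorescent replication assay: 50 nM final substrate added after a 15 min room-temperature compound preincubation with 10 nM enzyme. Signal taken at 0 min and again at 10 min.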
Pol kappa inh: blocks human DNA polymerase kappa activity; Potency, µM (series often up to 107 µM), for the others: at the highest dose activity, negative = inhibition, usual class: inhibitors; purified Pol kappa, fluorescent DNA synthesis assay, 10 min; AID 588579; Q9UBT6; hit rate 0.53% among 400,000; also: potency is read from the fitted curve at half-maximal effect; % is scaled to controls: 0 for no effect and ±100 for the full control effect
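10 nM Pol kappa preincubated 15 min at room temperature with compounds, then reaction started with substrate at 50 nM final. Fluorescence read kinetically at 0 and 10 min; buffer-only wells served as negative control.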
PI5P4Ka inh: inhibitors of human PI5P4K alpha. PI5P4Kalpha enzyme, ADP-Glo luminescence, 60 min; hits give low values. P48426. hit rate 1.2% among 330,000. max response, %; active = max response of -50% or lower; inconclusive = between -30% and -50%; inactive = -30% or higher; also: value at the top dose of about 77 µM; % is scaled to controls: 0 for no effect and ±100 for the full control effect
Target sequence (P48426 whole entry, looked up): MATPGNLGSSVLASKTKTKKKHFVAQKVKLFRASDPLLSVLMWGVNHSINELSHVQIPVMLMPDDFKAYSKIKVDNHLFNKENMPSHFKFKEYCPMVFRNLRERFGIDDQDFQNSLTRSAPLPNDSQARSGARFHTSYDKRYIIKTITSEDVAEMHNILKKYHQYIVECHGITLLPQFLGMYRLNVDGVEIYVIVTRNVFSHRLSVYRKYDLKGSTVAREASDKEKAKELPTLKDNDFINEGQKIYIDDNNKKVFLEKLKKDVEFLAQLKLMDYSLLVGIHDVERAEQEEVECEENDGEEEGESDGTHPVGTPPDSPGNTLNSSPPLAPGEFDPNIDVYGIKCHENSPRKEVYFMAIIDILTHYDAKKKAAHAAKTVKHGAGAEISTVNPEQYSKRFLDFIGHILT
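ADP-Glo luminescence end-point read after a 60 min room-temperature kinase reaction of PI5P4Kalpha plus substrate, initiated with ATP at 5 microM final. Buffer: 0.038 M HEPES pH 7.4, EGTA, 0.1% CHAPS, 5% DMSO.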
Pol iota inh: inhibitors of human DNA polymerase iota | Potency, µM (titrated, usually from 115 µM), inactives show at the highest dose activity, negative = inhibition, most hits filed as inhibitors | Pol iota fluorescent replication assay, 10 min | hit rate 1% among 390,000; also: potency is read from the fitted curve at half-maximal effect
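Fluorescent replication assay read twice, at 0 min and 10 min after adding 50 nM (final) substrate. Enzyme (10 nM) and compounds were first incubated 15 min at room temperature; enzyme-free buffer wells were negative controls.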
WRN helicase inh: blocks human WRN helicase | WRN helicase unwinding, fluorescent forked duplex, kinetic | Potency, µM (titrated, usually from 114 µM), without a hit: top-dose activity change, negative = inhibition, hits mostly inhibitors | hit rate 0.46% among 360,000 | AID 651768; also: potency is read from the fitted curve at half-maximal effect; % is scaled to controls: 0 for no effect and ±100 for the full control effect; nearly all actives have a fitted effect of over 55% in size
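Enzyme (20 nM final) and test compound sit together 15 min at room temperature before substrate addition. Substrate is a single-forked duplex oligonucleotide (100 nM) labelled with fluorophore and quencher, with 2 mM ATP; helicase unwinding raises red fluorescence, read kinetically.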
POLB inh: DNA polymerase beta (human) inhibition | AID 485314 | Pol beta primer extension/strand displacement, fluorescence kinetic | hit rate 1.3% among 340,000 | Potency, µM (highest dose often 114 µM), without a hit: at the highest dose activity change, negative = inhibition, hits mostly inhibitors; also: potency is read from the fitted curve at half-maximal effect; % is scaled to controls: 0 for no effect and ±100 for the full control effect
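Curves were derived by four-parameter Hill fits of normalized qHTS data. The kinetic fluorescent primer-extension read was taken at 0 and 10 min after 50 nM substrate, following a 15 min room-temperature preincubation of 10 nM enzyme with compounds.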
* marks the source's active call; other numbers are inactive results; ? = inconclusive; . = no result shown; [ ] = remark or other dose. Unless noted, calls follow the shape of the dose curve; as a rule, active = well fitted curve in the direction sought with a large enough effect; inconclusive = small, poorly fitted or top-dose-only effect, or another doubt; inactive = no such curve, though single readings can be large; an effect the other way counts as inactive or inconclusive.

SMILES	POLH inh	Pol kappa inh	PI5P4Ka inh	Pol iota inh	WRN helicase inh	POLB inh
CN=c1nc(-c2ccccc2)n(-c2ccccc2)s1	1%	-12%[60.1 µM]	-86*	-6%	4%	?
O=C(O)CN1C(=O)/C(=C\c2cc(Br)ccc2OCc2ccc(Cl)cc2Cl)SC1=S	?	11%	-6	?	-6%	22µM*
O=C(O)c1ccc(/C=C/C(=O)c2ccc3c(c2)OCCCO3)cc1	22µM*	-3%	0	?	-9%[11.6 µM]	9%
COc1ccccc1NC(=O)COC(=O)c1ccc(S(=O)(=O)NCc2ccco2)cc1	?	?	-23	?	-10%	?
Cc1ccccc1N1CC(C(=O)Nc2nnc(SCc3ccccn3)s2)CC1=O (stereo not drawn)	50µM*	-27%	?	?	-8%	79µM*
COc1ccc2c(c1)c1c(c(=O)n(-c3ccc(C)cc3)c(=O)n1CC(=O)c1ccc(Cl)cc1)n2C	-24%	-7%	.	36%	.	-20%
Cc1ccc(CCN2C(Nc3ccccc3)=NC[C@@H]2C)cc1	-16%	4%	-1	26%	-5%	.
CC1CCN(S(=O)(=O)c2ccc(NC(=O)CN3CCCC3)cc2)CC1	-21%	6%	-4	136%	-5%	-27%
Cc1cc(O)c(C(C)C)cc1N=Nc1ccccc1C(=O)O	-8%	-18%	-57*	9%	-26%	-1%
CCOc1ccc(N2CC(NC(=O)c3cc4ccccc4o3)CC2=O)cc1 (stereo not drawn)	-10%	-1%[60.1 µM]	.	-16%	.	3%
CCOc1c2ccc(C(=O)NCc3ccc4c(c3)OCO4)cc2nn1CCOC	4%	-6%	3	-1%	4%	36%
COc1ccccc1/C=C1\SC(=S)N(C(C(=O)O)c2ccccc2)C1=O (stereo not drawn)	-18%	-5%	5	14%	-5%	-23%
O=C(COc1ccccc1C(=O)Nc1ccccc1)NC1CCCCC1	.	5%	.	8%	.	.
O=C(O)/C(=C\c1ccccc1OC(F)F)c1ccc(-c2ccccc2)cc1	-29%	-30%	0	61%	-25%	56µM*
O=C(N/N=C/c1ccccc1Cl)c1[nH]c2ccc(Br)cc2c1-c1ccccc1	50µM*	?	6	79µM*	25µM*	?
CCN(CC)C(=O)CN(c1ccc2c(c1)OCO2)S(C)(=O)=O	14%	-1%	.	?	-5%	89µM*
CCN(CC)c1ccc(CNCCCSc2nnnn2C)cc1	-23%	-9%	.	13%	.	-2%
COc1ccccc1OCC(=O)Nc1c(C(=O)c2ccc(F)cc2)oc2ccccc12	-8%	2%	.	13%	.	0%
N/C(=N\OC(=O)c1ccccc1Cl)c1ccccc1	8%	0%	.	14%	-1%	2%
CC(C)CCCC(C)CCCC(C)CCCC(C)C(=O)O (stereo not drawn)	.	30µM*	.	.	.	.
CCN1CC2([N+](=O)[O-])C=CC(=O)C([N+](=O)[O-])(C1)C2CC(=O)c1ccccc1 (stereo not drawn)	25µM*	-14%	-53*	?	-36%[57.1 µM]	0%
CC(CCc1ccccc1)NC(=O)Cn1ncc2c3ccccc3n(Cc3cccc(Cl)c3)c2c1=O (stereo not drawn)	?	-24%	.	?	.	18µM*
O=C(C=Cc1ccco1)c1ccco1	-1%	?	-10	?	-23%	.
CCOC(=O)c1c(N)n(-c2ccc(CC)cc2)c2nc3ccccc3nc12	-18%	-1%	.	93%	.	2%
O=C(C[n+]1cccc(Br)c1)c1cc(Cl)ccc1Cl	.	-28%	.	?	.	.
SMILES	POLH inh	Pol kappa inh	PI5P4Ka inh	Pol iota inh	WRN helicase inh	POLB inh
CC(=O)NCCn1c(SCC(=O)NCCC(C)C)nc2ccccc2c1=O	-12%	22µM*	.	-9%	-9%	20%
COCCN(C(=O)c1cc(-c2ccco2)nc2ccccc12)c1c(N)n(Cc2ccccc2)c(=O)[nH]c1=O	22µM*	?	-84*	18µM*	?	.
Cn1cc(C(=O)NCCN2CCN(c3cccc(Cl)c3)CC2)c2c3ccccc3n(C)c2c1=O	?	?	.	100µM*	-10%	19%
Cc1nnc2c3ccccc3nc(Nc3ccccc3C(=O)O)n12	79µM*	-11%	.	-13%	.	-28%
O=C(CSc1c2c(nc3ccc(Cl)cc13)CCCC2)N1CCN(C(=O)c2ccco2)CC1	-6%	?	-14	20µM*	-14%[57.1 µM]	.
COc1cccc(/C=C2/C(=O)NN(c3ccc(C)c(C)c3)C2=O)c1	-12%	-1%	2	?	-2%	?
COc1ccc(S(=O)(=O)N2CCC(C(=O)NCc3cccnc3)CC2)cc1OC	-12%	3%	0	36%	17%	0%
COc1ccc2[nH]c3nc(SCC(=O)NNC(=O)c4ccc(OC)c(OC)c4)nnc3c2c1	?	3%	.	0%	-34%	15%
Cc1ccc2oc(=O)c3cnn(CC(=O)N4CCN(c5cc(Cl)ccc5C)CC4)c3c2c1	-13%	-4%	.	58%	.	20%
O=C(CSc1nc2c(sc3ccccc32)c(=O)n1CCO)NCc1ccco1	?	?	-9	?	?	45µM*
O=C(CSc1nc(=O)n2cc(Cl)ccc2n1)NCCc1ccccc1	25µM*	-36%	?	?	-25%	.
O=C(CCCOc1ccccc1)N1CCN(c2ccc(F)cc2)CC1	-4%	-10%	1	12%	-1%	100µM*
COc1ccc(C2C(C(C)=O)=C(C)N=c3s/c(=C\c4cc(C)n(C)c4C)c(=O)n32)c(OC)c1 (stereo not drawn)	-24%	-12%	12	-8%	?	12%
CCN1C(=O)[C@@H]2[C@@H]3CN(S(=O)(=O)c4ccc(C)cc4)[C@@H](c4ccccc4)[C@@H]3C(=O)C[C@@H]2C1=O	.	.	0	.	-5%	.
COc1ccccc1CCNC(=O)Cn1ccc2cc(S(=O)(=O)N3CCCCC3)ccc21	-6%	?	.	89µM*	.	2%
COc1cc(/C=C2/C(=N)N3C=CSC3=NC2=O)ccc1OCCOc1ccc(NC(C)=O)cc1	-3%	-15%	-2	70%	-22%[57.1 µM]	32%
Cc1c(C(=O)N2CCOCC2)cc(C(C)(C)C)n1-c1ccccc1	3%	-11%	-4	43%	-3%	2%
